Columns and labels:
Conditions in all cases: concentration: 1 μM, replicates: in singlicate; n = 1
STK36 = system: STK36
STK39 = system: STK39
SYK = system: SYK
SgK110 = system: SgK110
TAK1 = system: T1, TAK1
T1 construct: gene MAP3K7

TAOK1 = system: TAOK1
TAOK2 = system: TAOK2
TAOK3 = system: TAOK3
TBK1 = system: TBK1
TEC = system: TEC
TESK1 = system: TESK1
TGFBR1 = system: TGFBR1
TGFBR2 = system: TGFBR2
TIE1 = system: TIE1
TIE2 = system: T2, TIE2
T2 construct: gene TEK

TLK1 = system: TLK1
TLK2 = system: TLK2
TNIK = system: TNIK
TNK1 = system: TNK1
TNK2 = system: TNK2
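Further: KINOMEscan kinase panel screen.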

Structure (SMILES)	%Inh (STK36) [%]	%Inh (STK39) [%]	%Inh (SYK) [%]	%Inh (SgK110) [%]	%Inh (TAK1) [%]	%Inh (TAOK1) [%]	%Inh (TAOK2) [%]	%Inh (TAOK3) [%]	%Inh (TBK1) [%]	%Inh (TEC) [%]	%Inh (TESK1) [%]	%Inh (TGFBR1) [%]	%Inh (TGFBR2) [%]	%Inh (TIE1) [%]	%Inh (TIE2) [%]	%Inh (TLK1) [%]	%Inh (TLK2) [%]	%Inh (TNIK) [%]	%Inh (TNK1) [%]	%Inh (TNK2) [%]
CN(c1ccc2c(c1)nc(NCc1ccccc1)n2C)c1ccnc(Nc2ccc(CS(C)(=O)=O)cc2)n1.Cl [GW811603]	0	7	69	0	46	0	0	0	4	0	0	30	5	88	82	0	0	24	25	0
CCn1c(-c2nonc2N)nc2c(-c3ccccc3)ncc(OCCCN)c21.O=C(O)C(F)(F)F.O=C(O)C(F)(F)F [GSK260205]	0	7	19	0	0	0	0	0	5	0	0	76	0	70	41	1	0	85	1	8
Cc1ccc(C)c(NC(=O)Nc2ccc(C)c(-c3ccc(C(=O)Nc4ccncc4)cc3)c2)c1 [GSK1398473]	2	5	17	20	0	0	0	0	2	5	20	11	0	0	0	0	0	0	7	36
CC(C)NCC(Cc1ccccc1)NC(=O)c1cc(Br)c(-c2ccnc3[nH]ccc23)s1.Cl.Cl (centres unmarked) [GSK1383281]	0	0	0	73	0	41	0	0	20	0	47	1	0	69	0	8	13	5	0	0
O=C(Nc1n[nH]c2cc(-c3cccs3)ccc12)C1CC1 [SB-731284]	0	0	0	0	23	61	0	34	47	0	0	0	0	0	7	0	0	56	0	0
Nc1ncc(-c2ccc3nccc(-c4ccncc4)c3c2)cc1S(=O)(=O)N1CCCCC1 [GSK1693850]	0	0	29	0	14	3	0	5	6	0	20	0	0	4	0	37	0	10	0	9
O=C(Nc1n[nH]c2nc(-c3ccccc3)ccc12)C1CC1 [SB-708999]	8	0	0	0	0	40	0	7	8	0	17	0	0	15	3	0	0	79	0	2
COc1ccc(C2=C(Nc3cccc(O)c3)C(=O)NC2=O)cc1 [SB-390766]	100	34	0	100	0	0	1	0	0	14	12	20	0	0	0	0	4	0	0	5
Cc1ccc(O)cc1Nc1ccnc2ccc(C(C)(C)C)cc12 [GW856805]	0	43	24	0	57	35	13	28	27	31	0	8	93.2	38	39	0	31	0	69	13
CC(C)c1nc(-c2ccc(F)c(NS(=O)(=O)c3c(F)cccc3F)c2)c(-c2ccnc(Nc3ccc(N4CCOCC4)nc3)n2)s1 [GSK1804250]	100	11	46	0	46	4	0	5	6	45	96.2	90.8	92.9	87	98.9	19	11	27	100	99.5
COc1ccc(C)c(Nc2ccnc(Nc3ccc(-c4cnc[nH]4)cc3)n2)c1.Cl [GW784041]	36	0	16	0	0	0	3	0	49	7	21	39	34	0	36	0	0	9	44	36
c1ccc(Oc2ccc(Nc3ccnc4cc(-c5ccc(CN6CCCCC6)o5)ccc34)cc2)nc1 [GW567143]	0	0	0	0	0	0	0	0	0	41	16	0	0	23	0	0	0	14	56	36
CCNc1nccc(-c2c(-c3ccc(F)cc3)ncn2C2CCN(C)CC2)n1	25	0	0	0	0	0	0	0	1	14	0	0	0	100	0	17	0	24	0	0
O=C(Nc1c(F)cccc1F)c1cc(C(=O)c2ccccc2F)c[nH]1 [GSK1326180]	0	0	22	0	0	0	0	0	3	7	10	0	6	0	0	0	0	20	8	8
Cn1cc(-c2ccc3c(c2)CCN3C(=O)Cc2cc(F)cc(C(F)(F)F)c2)c2c(N)ncnc21 [GSK2635225]	19	0	27	0	39	0	0	0	21	0	26	0	0	87	52	17	5	20	10	2
Cl.Cl.NC(CNC(=O)c1cc(Br)c(-c2ccnc3[nH]ccc23)s1)c1ccccc1 (centres unmarked) [GSK1322949]	0	5	27	0	36	66	3	44	20	1	37	10	32	33	6	31	12	59	14	10
Cc1ccc(NC(=O)c2ccnc(N3CCCCC3)c2)cc1-c1ccc(C(=O)NCC2CC2)cc1 [GW775610]	0	15	0	0	0	0	0	0	0	0	1	6	0	0	0	100	0	0	0	0

Structure (SMILES)	%Inh (STK36) [%]	%Inh (STK39) [%]	%Inh (SYK) [%]	%Inh (SgK110) [%]	%Inh (TAK1) [%]	%Inh (TAOK1) [%]	%Inh (TAOK2) [%]	%Inh (TAOK3) [%]	%Inh (TBK1) [%]	%Inh (TEC) [%]	%Inh (TESK1) [%]	%Inh (TGFBR1) [%]	%Inh (TGFBR2) [%]	%Inh (TIE1) [%]	%Inh (TIE2) [%]	%Inh (TLK1) [%]	%Inh (TLK2) [%]	%Inh (TNIK) [%]	%Inh (TNK1) [%]	%Inh (TNK2) [%]
CC(C)(C)c1ccc(C(=O)Nc2cn3cc(-n4ccnc4)ccc3n2)cc1	10	0	0	15	9	0	0	0	24	0	0	0	0	3	17	4	0	2	0	0
CN(c1ccc(NC(=O)Nc2cccc(Cl)c2)cc1)c1ccnc(N)n1.Cl [GW830707]	0	0	2	0	19	0	8	0	0	0	4	71	0	86	19	0	5	0	28	3
COC(=O)Nc1nc2cc(Oc3ccc(NC(=O)Nc4cccc(SC)c4)cc3)ccc2[nH]1.Cl [GW697999]	8	0	23	0	36	0	0	0	0	5	3	25	0	96.5	93.2	0	0	0	4	10
Cc1ccc(NC(=O)c2cccc(N3CCCCC3)c2)cc1-c1ccc(C(=O)NCC2CC2)cc1 [GSK1917008]	0	0	20	0	0	8	0	12	0	0	0	24	9	1	0	4	0	2	6	16
Cn1cc(-c2cnc(N)c3c(-c4ccc5c(c4)CCN5C(=O)Cc4ccccc4)csc23)cn1 [GSK2593074]	0	0	16	8	33	0	0	0	23	14	53	6	4	84	84	31	5	8	19	62
COc1ccc(NC(=O)c2ccoc2)cc1-c1ccc(C(=O)NCC2CC2)cc1 [GW810437]	0	10	12	36	18	23	24	15	8	0	6	37	0	0	5	2	12	21	16	0
CNc1nccc(-c2ccc3c(N)n[nH]c3c2)n1 [GSK2206003]	0	0	23	0	37	64	0	0	22	5	31	25	9	15	0	8	1	50	0	17
Cc1ccc(Nc2ccnc(Nc3ccc(C)c(F)c3)n2)cc1O.Cl [GW582868]	7	18	56	0	0	0	0	0	16	7	0	0	83	47	0	0	0	0	0	29
N#CC1(c2cccc(C(=O)Nc3cccc(Oc4ccc5nc(NC(=O)C6CC6)sc5n4)c3)c2)CC1	0	0	22	17	0	0	28	0	15	0	9	0	0	73	37	0	0	53	76	0
CN(C)c1ncnc2nc[nH]c12 [SKF-31736]	0	5	0	0	0	0	26	3	34	0	0	0	0	5	0	0	0	0	0	0
Cc1ccccc1CC(=O)N1CCc2cc(-c3cn(C)c4ncnc(N)c34)ccc21 [GSK2603346]	0	13	0	0	6	0	0	0	5	0	45	0	3	87	48	0	0	0	0	27
CN(c1ccc(NC(=O)N2CCN(CCCN3CCOCC3)CC2)cc1)c1ccnc(Nc2ccc(CS(C)(=O)=O)cc2)n1.Cl [GW830899]	5	0	15	0	0	0	0	0	53	0	9	6	59	0	16	2	0	15	41	12
CN(C)CCNS(=O)(=O)c1ccc(-c2ccnc3[nH]ccc23)cc1 [GSK977620]	0	5	31	0	1	3	0	0	0	0	74	0	0	32	0	7	7	0	0	7
COc1cccc(CC(=O)N2CCc3cc(-c4cn(C)c5ncnc(N)c45)ccc32)c1 [GSK2608899]	17	22	26	0	43	2	0	3	25	19	21	0	6	82	42	15	0	81	0	0
Cl.O=C(Nc1ccc(Oc2ccc3[nH]c(NC(=O)c4ccco4)nc3c2)cc1)Nc1cc(C(F)(F)F)ccc1F [GW683134]	0	12	31	0	89	0	0	0	0	13	36	0	0	100	99.8	0	3	0	56	8
CSc1ccc(NC2=C(c3ccc(Cl)cc3)C(=O)NC2=O)cc1 [SB-317658]	15	0	3	0	39	18	0	0	0	0	20	38	23	42	17	8	18	0	41	0
Fc1cc(Cl)ccc1Nc1ccnc2cc(-c3ccc(CN4CCSCC4)o3)ccc12 [GW560106]	0	4	51	0	0	0	0	0	6	0	17	0	71	1	6	0	0	47	87	75

— publication PMC5540273 (PLoS ONE, 2017)
